Earlier results on twelve compounds are cited in PubChem BioAssay AID977611.

The nature of this data set: PubChem AID 977611. As to conditions: PDB protein-ligand complexes, literature Kd.

The campaign covered roughly 3,900 compounds. About 3,900 (100%) were called active. Cut-off not given; nearly all actives show Kd up to about 4200 µM. So high a share suggests a set chosen from earlier hits. This is one part of the list. Where a SMILES comes first, the peptide text is derived from it. Square brackets hold non-standard residues; d marks the D form. Residues, ends and D or L forms follow the SMILES beside them. Peptide text beside a SMILES is read from it. [ ]: non-standard residue; d: D form. Orn(CH(NH2)2) = NC(N)NCCC[C@H](N)C(=O)O

As to `CC[C@H](C)[C@H](NC(=O)[C@@H](N)CC(=O)O)C(=O)N[C@@H](CC(=O)O)C(=O)N[C@H](C(=O)N[C@@H](CCSC)C(=O)NCC(=O)N[C@@H](CC(C)C)C(=O)O)C(C)C` (H-DIDVMGL-OH), the Kd (protein: Rhodopsin, PDB entry 4pxf) was 800 µM (active).

H-AIIGLMVGGVV-OH: the Kd (protein: ponezumab Fab, PDB entry 3u0t) was 0.0003 µM (active).

As to `CC(C)C[C@H](NC(=O)[C@@H](NC(=O)[C@@H]1CCCN1C(=O)[C@@H]1CCCN1C(=O)[C@@H]1CCCN1)[C@@H](C)O)C(=O)N1CCC[C@H]1C(=O)N[C@@H](CCCCN)C(=O)N1CCC[C@H]1C(=O)N[C@@H](C)C(=O)N[C@@H](C)C(=O)N1CCC[C@H]1C(=O)O` (H-PPPTLPKPAAP-OH), the equilibrium dissociation constant (Kd) (protein: Nebulette, PDB entry 4f14) is 12.9 µM (active).

In the case of H-PPPLPP-OH, the Kd (protein: WW domain of Formin-binding protein 11(FBP11), PDB entry 1ywi) was 371 µM (active).

Consider `CC(C)C[C@H](NC(=O)[C@@H]1CCCN1C(=O)[C@H](CCCNC(N)N)NC(=O)[C@@H]1CCCN1C(=O)[C@@H]1CCCN1)C(=O)N1CCC[C@H]1C(=O)N[C@H](C(=O)N[C@@H](C)C(=O)N1CCC[C@H]1C(=O)NCC(=O)N[C@@H](CO)C(=O)N[C@@H](CO)C(=O)N[C@@H](CCCCN)C(=O)N[C@H](C(=O)O)[C@@H](C)O)C(C)C` (H-PP[Orn(CH(NH2)2)]PLPVAPGSSKT-OH), for which the Kd (protein: Fny(SH3 domain, 82 - 148), PDB entry 1azg) is 16 µM (active).

Regarding `CC(C)C[C@@H](C=O)NC(=O)[C@H](CC(C)C)NC(=O)[C@@H]1CCCN1C(=O)[C@H](CCCCN)NC(=O)[C@@H]1CCCN1C(=O)[C@H](C)NC(=O)[C@@H](NC(=O)[C@@H]1CCCN1C(=O)[C@H](CCCNC(N)N)NC(=O)[C@@H]1CCCN1C(=O)[C@@H]1CCCN1C(=O)[C@@H]1CCCN1)[C@@H](C)O` (H-PPP[Orn(CH(NH2)2)]PTAPKPLL-aldehyde), the Kd (protein: Mona/GadsSH3C, PDB entry 2w10) is 0.17 µM (active).

In the case of `O=C(O)[C@@H]1CCCN1C(=O)[C@@H]1CCCN1C(=O)[C@@H]1CCCN1C(=O)[C@@H]1CCCN1C(=O)[C@@H]1CCCN1C(=O)[C@@H]1CCCN1C(=O)[C@@H]1CCCN1C(=O)[C@@H]1CCCN1C(=O)[C@@H]1CCCN1` (H-PPPPPPPPP-OH), the Kd (protein: PROLYL 4-HYDROXYLASE SUBUNIT ALPHA-1, PDB entry 4btb) is 9.8 µM (active).

Regarding `O=C(O)CNC(=O)[C@@H]1CCCN1C(=O)[C@@H]1CCCN1C(=O)CNC(=O)[C@@H]1CCCN1C(=O)[C@@H]1CCCN1C(=O)CNC(=O)[C@@H]1CCCN1C(=O)[C@@H]1CCCN1` (H-PPGPPGPPG-OH), the Kd (protein: PROLYL 4-HYDROXYLASE SUBUNIT ALPHA-1, PDB entry 4bt9) is 144 µM (active).

As for `COC(=O)c1cccc2[nH]ccc12`, the dissociation constant (Kd) (protein: DNA REPAIR AND RECOMBINATION PROTEIN RADA, PDB entry 4b35) is 1300 µM (active).

In the case of `CC1C(=O)OC2=C1C=COC2` (configuration not stated), the dissociation constant (Kd) (protein: Hydrolase, alpha/beta fold family protein, PDB entry 4jym) was 9.05 µM (active).

For the compound `C=C(C)/C=C/[C@H]1[C@@H](C)CCCC1(C)C`, the Kd (protein: Cellular Retinal Binding Protein, PDB entry 4ciz) is 0.051 µM (active).

For `CC(C)C(=O)C[N+]1=C2N=C(N3CCOC[C@H]3C)CC(=O)N2CC[C@H]1C(F)(F)F`, the Kd (protein: PHOSPHATIDYLINOSITOL 3-KINASE CATALYTIC SUBUNIT TYPE 3 Vsp34, PDB entry 4uwl) was 0.0027 µM (active).
